{"source": "PubChem BioAssay (NCI)", "note": "Compounds without any hit were thinned out: in the full panel of roughly 83,000, 20% have a hit.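 For each line, cells grew in 96-well plates with the test compound present at a single concentration for 48 hours.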 Values without a mark were called inactive. Calls of active or inactive are those of the source. How the source made its calls: active means growth percent below 10; inactive means the rest."}
{"tested_on": "IGROV1 ovarian", "experiment": "NCI-60 one-dose screen, 48 h (100 = growth as untreated, 0 = no growth, -100 = all killed)", "details": "10 µM unless noted"}
{"smiles": "O=C(Nc1cccnc1Nc1ccc(Cl)cc1)c1cn(Cc2cccc(Oc3ccccc3)c2)nn1", "growth": "77.6%"}
{"smiles": "C1CCC(N2CN3c4nonc4N4CN(C5CCCCC5)CN5c6nonc6N(C2)C3C45)CC1", "note": "(centres undefined)", "growth": "104%"}
{"smiles": "N#Cc1c(-c2ccc(Br)cc2)nc2c(N=Nc3ccc(S(N)(=O)=O)cc3)c(N)nn2c1N", "growth": "40.9%"}
{"smiles": "COc1cc(/C=C/C(=O)c2cc(OC)c(OC)c(OC)c2)ccc1Oc1nc2c(c(=O)n(C)c(=O)n2C)n1C", "growth": "-8.8% (active)"}
{"smiles": "CC1(/C=C/c2ccc(-c3ccccc3)cc2)CCn2cnc3ncnc(c32)N1O", "note": "(centres undefined)", "growth": "15.3%"}
{"smiles": "CCCc1cc(=O)oc2c(C(=O)CC(C)C)c(O)c(CC=C(C)C)c(O)c12", "growth": "36.9%"}
{"smiles": "CS(=O)(=O)Nc1cc(-c2ccc3ncnc(Nc4ccc(OCc5ccccn5)c(Cl)c4)c3c2)cnc1Cl", "growth": "-30.6% (active)"}
{"smiles": "CCN1CCN(CCNc2nccc(-c3c(-c4ccc(F)c(O)c4)nc4occn34)n2)S1(=O)=O", "growth": "44.2%"}
{"smiles": "COc1ccc(C2[C@@H](Cl)C(=O)N2c2cc(OC)c(OC)c(OC)c2)cc1Cl", "note": "(some centres undefined)", "growth": "33.5%"}
{"smiles": "CN1CCN(Cc2ccc(NC(=O)c3cncc(C#Cc4cnc(N)cc4C#N)c3)cc2C(F)(F)F)CC1", "growth": "1.46% (active)"}
{"smiles": "CN(C)c1ccc([C@@H](C(=O)Nc2cccc([N+](=O)[O-])c2)N(C(=O)c2cc3ccccc3[nH]2)c2cccc([N+](=O)[O-])c2)cc1", "growth": "103%"}
{"smiles": "c1cc(OCCN2CCCCC2)ccc1CNc1ccc2nc(CCC3CCCCC3)[nH]c2c1", "growth": "42.3%"}
{"smiles": "Cc1[nH]n(-c2cccc(Cl)c2)c(=O)c1/C=C1\\C=c2ccccc2=CC1=O", "growth": "33.9%"}
{"smiles": "CC(C)(C)OC(=O)CN1CCc2c(sc3ncnc(N4CCN(c5ccc(F)cc5)CC4)c23)C1", "growth": "89.8%"}
{"smiles": "Cc1ccc2c(c1)sc1nc(-c3c[nH]c4ccccc34)c(Nc3ccccc3)n12", "growth": "104%"}
{"smiles": "Cn1c(C#N)ccc1-c1ccc(F)c(NC(=O)c2ccc(F)cc2)c1", "growth": "74.2%"}
{"smiles": "CCOC(=O)C1=C(CC(O)c2ccc(OC)cc2OC)NC(=O)NC1c1ccccc1", "note": "(centres undefined)", "growth": "118%"}
{"smiles": "CCSc1ccnc(N)n1", "growth": "96.7%"}
{"smiles": "Cc1ccc(S(=O)(=O)c2nc(-c3ccccc3)oc2SCC(N)=O)cc1", "growth": "101%"}
{"smiles": "CN(C)c1ccc(/C=N\\NC(=O)c2ccc3nc(-c4ccc(Cl)cc4)[nH]c3c2)cc1", "growth": "40.2%"}
{"smiles": "CCOC(=O)C1=C(c2ccccc2)N=C2N(c3ccccc3)N=C(C(C)=O)N2C1c1ccc(F)cc1", "note": "(centres undefined)", "growth": "96.3%"}
{"smiles": "CN(C)Cc1ccc(NC(=O)c2cncc(C#Cc3cnc(N)c4ncccc34)c2)cc1C(F)(F)F", "growth": "70.8%"}
{"smiles": "CCN(CC)CCn1c2ccc(OC)cc2c2sc3cc(O)ccc3c(=O)c21", "growth": "26.3%"}
{"smiles": "Cc1cc(=O)oc2cc(Oc3nc(Br)cn4c(Br)cnc34)ccc12", "growth": "77.4%"}
{"smiles": "Nc1[nH]nc2nc(-c3ccccc3)n3c4ccccc4nc3c12", "growth": "77.9%"}
{"smiles": "O=[N+]([O-])c1ccccc1Sc1ccccc1[N+](=O)[O-]", "growth": "105%"}
{"smiles": "CC1(C)N=C(N)N=C(N)N1c1ccc(S(=O)(=O)Nc2nccs2)cc1", "growth": "100%"}
{"smiles": "c1ccc(-c2ccc3c(c2)C2(CCNCC2)CN3)cc1", "growth": "73%"}
{"smiles": "CCOC(=O)/C=C1\\S/C(=N\\Nc2cc(=O)[nH]c3ccc(Br)cc23)N(c2ccccc2)C1=O", "growth": "58.7%"}
{"smiles": "COc1ccc(C2CC(n3ccnc3)c3cc(OC)c(OC)c(OC)c32)cc1O", "note": "(centres undefined)", "growth": "82.4%"}
{"smiles": "COC(=O)c1c2c(c[n+]([O-])c1C)C(=O)C=C(NCc1ccccc1)C2=O", "growth": "-66.9% (active)"}
{"smiles": "COc1ccc2c(c1)c(-c1nc(-c3ccc4ccccc4c3)cs1)cn2C", "growth": "85.9%"}
{"smiles": "Cc1ccc2c(c1)nc(C)n2-c1ncnc2c1CC(C)c1cc(O)ccc1N2C", "note": "(centres undefined)", "growth": "51.4%"}
{"smiles": "Cc1cc(N2CCN(CC(=O)Nc3ccc4c(ccn4Cc4ccccc4)c3)CC2)nc(N2CCOCC2)n1", "growth": "76.8%"}
{"smiles": "COCCn1cc(-c2csc(-c3c[nH]c4ccc(F)cc34)n2)c2cccnc21", "growth": "42%"}
{"smiles": "Cc1ccc(C(=O)c2ccc(CC(=O)N/N=C/c3cccc(O)c3O)n2C)cc1", "growth": "51.2%"}
{"smiles": "CC[C@@H](C(=O)[C@@H](C)[C@@H](O)[C@H](C)[C@@H]1O[C@@H]([C@@H](CC)C(=O)ONC(=O)c2ccccc2O)CC[C@@H]1C)C1O[C@]2(C=CC(=O)[C@]3(CC[C@@](C)([C@H]4CC[C@](O)(CC)[C@H](C)O4)O3)O2)[C@H](C)C[C@@H]1C", "note": "(some centres undefined)", "growth": "58.8%"}
{"smiles": "COc1cc(-c2nccc3[nH]c(-c4cccc5[nH]ccc45)nc23)cc(OC)c1OC", "growth": "44.6%"}
{"smiles": "CC(C)Cc1nc(Nc2ccccc2)[nH]c(=O)c1C#N", "growth": "71.4%"}
